The results in this text go back to publication PMC4336329 (PLoS ONE, 2015).

About 14,000 (4.5%) of roughly 310,000 compounds showed an effect of 50% or more. The effect is printed as a negative number. Shown is part of a subset that was picked to be rich in strong results.
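Further: peak tail current of the secondary pulse compared with the same well before compound.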

In the experiment the target is human ether-à-go-go-related gene (hERG) potassium channel (human, UniProt Q12809). Description: primary screen, population patch clamp on CHO cells stably expressing hERG; higher = less effect of the substance.
Sequence of human ether-à-go-go-related gene (hERG) potassium channel (Q12809 whole entry, looked up): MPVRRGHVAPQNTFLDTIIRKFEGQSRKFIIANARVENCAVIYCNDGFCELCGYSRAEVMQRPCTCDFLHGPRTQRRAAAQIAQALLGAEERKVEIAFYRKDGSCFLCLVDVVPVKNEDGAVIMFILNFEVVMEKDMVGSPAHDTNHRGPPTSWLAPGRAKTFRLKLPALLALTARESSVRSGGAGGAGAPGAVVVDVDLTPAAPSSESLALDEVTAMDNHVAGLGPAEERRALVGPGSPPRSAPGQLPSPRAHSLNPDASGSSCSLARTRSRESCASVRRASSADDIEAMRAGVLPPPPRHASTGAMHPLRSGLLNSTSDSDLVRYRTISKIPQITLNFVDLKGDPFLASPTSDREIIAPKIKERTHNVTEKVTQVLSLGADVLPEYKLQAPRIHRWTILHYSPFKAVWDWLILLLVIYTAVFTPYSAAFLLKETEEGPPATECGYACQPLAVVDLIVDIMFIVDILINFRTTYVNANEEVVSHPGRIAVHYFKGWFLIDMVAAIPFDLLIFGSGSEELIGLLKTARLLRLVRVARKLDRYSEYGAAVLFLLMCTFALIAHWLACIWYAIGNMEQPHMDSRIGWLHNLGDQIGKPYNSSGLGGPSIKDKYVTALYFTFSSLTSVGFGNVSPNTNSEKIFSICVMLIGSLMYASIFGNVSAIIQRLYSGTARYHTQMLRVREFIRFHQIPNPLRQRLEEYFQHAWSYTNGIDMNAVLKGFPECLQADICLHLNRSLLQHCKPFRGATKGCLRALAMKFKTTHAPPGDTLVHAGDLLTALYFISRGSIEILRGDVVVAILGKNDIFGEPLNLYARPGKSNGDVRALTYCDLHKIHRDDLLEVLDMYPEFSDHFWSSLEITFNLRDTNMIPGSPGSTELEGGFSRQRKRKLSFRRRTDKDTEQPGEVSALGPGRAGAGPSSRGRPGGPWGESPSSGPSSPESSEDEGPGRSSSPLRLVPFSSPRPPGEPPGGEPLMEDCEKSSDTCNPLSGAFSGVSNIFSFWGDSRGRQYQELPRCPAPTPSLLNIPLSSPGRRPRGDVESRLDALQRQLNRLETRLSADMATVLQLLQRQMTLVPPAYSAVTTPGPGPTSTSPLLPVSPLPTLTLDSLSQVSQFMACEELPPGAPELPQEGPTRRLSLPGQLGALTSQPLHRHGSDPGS
On to `CCOC(=O)N1CCC(n2c(SCC(=O)NCc3ccccc3)nc3ccccc3c2=O)CC1`, for which the “hERG current change (%, negative = inhibition) at 10uM” value is -46.6%.
Take `Cc1ccc2nc(SCc3nnc(-c4ccccc4Br)o3)[nH]c2c1`: the “hERG current change (%, negative = inhibition) at 10uM” value is on record as -6.41%.
The result for `Cc1nn(-c2ccccc2)c(C)c1NC(=O)COc1ccc([N+](=O)[O-])cc1` reads -69.4%; that for `CC[n+]1c(/C=C/N(C)c2ccccc2)sc2ccc(Cl)cc21.[O-][Cl+3]([O-])([O-])[O-]`, -62.6%; that for `Cc1ccc(Cn2c(CCC(=O)O)nc3ncccc3c2=O)cc1`, 13.4%.
The same measure for `COc1ccc(N2CCN(CCC(=O)c3ccc4ccccc4c3)CC2)cc1`: -11.2%.
The result for `O=C(COC(=O)c1ccc(NS(=O)(=O)c2ccc3c(c2)OCCO3)cc1)NC1CC1` reads -1.56%; that for `CC1CCN(c2ccc3nnc(CCC(=O)NCCCOC(C)C)n3n2)CC1`, 2.68%; that for `COc1ccc(CNC(=O)C/C(C)=N/NC(=O)COc2ccc(Br)cc2)cc1`, -33.3%.
Regarding `O=C(c1cccn2c(=O)c3cc(Cl)ccc3nc12)N1CCOCC1`, the “hERG current change (%, negative = inhibition) at 10uM” value is -52.9%.
The same measure for `CC(C)NC(=O)C1CCN(Cc2cnn(-c3ccccc3)c2-n2cccc2)CC1`: -8.99%; for `CCN(CC)c1ccc(C(=O)OCC(=O)Nc2ccc3[nH]c(=O)[nH]c3c2)cc1`: 5.58%; for `COc1ccc(OCC(=O)N2CCN(C(=O)COc3ccc(Br)cc3)CC2)cc1`: -71.9%.
For `CCOc1cc(CNCCN(C)C)c(Cl)cc1OCC(=O)NCCc1ccccc1.Cl`, the “hERG current change (%, negative = inhibition) at 10uM” value was -10.8%.
The same measure for `COc1ccc(C2NC(=O)Cc3cc(OC)c(OC)cc32)cc1OC` (stereo not shown): 5.46%; for `O=C(CNC1CCCCC1)NN=C(c1ccccc1)c1ccccc1`: -59.8%; for `CC1CCN(Cc2cc(=O)oc3cc(O)c(Cl)cc23)CC1`: 9.11%.
The same measure for `CCn1c(SCC(=O)NCC2CCCO2)nnc1-c1ccccc1OC` (stereo not shown): 10.9%; for `CCOc1ccc(CNC(=O)CN2C(=O)C(c3ccccc3)Oc3cccnc32)cc1` (stereo not shown): -3.6%; for `S=C1NCCOCCOCCNC(=S)N2CCOCCOCCN1CCOCCOCC2`: 5.22%.
The result for `O=C(C1CCC(=O)N(C2CCCC2)C1)N1CCN(c2ccccc2Cl)CC1` (stereo not shown) reads -15.8%; that for `CC(C)(C)C(=O)OCCn1c(=O)c2cc3c(=O)n(CCOC(=O)C(C)(C)C)c(=O)c3cc2c1=O`, 25.5%.
For `O=C1C=C(c2ccc(Cl)cc2)C(=O)N1Nc1ccccc1`, the “hERG current change (%, negative = inhibition) at 10uM” value is listed as 13.1%.
The same measure for `C/C(=N\NC(=O)C1CC1)c1ccc(N2CCOCC2)cc1`: -0.403%; for `CC(C)(C)c1cc(-c2n[nH]c(=S)n2-c2ccc(Cl)cc2)n[nH]1`: 17.3%.
The same measure for `COc1ccc(N2C(=O)CSCC2=O)cc1OC`: 8.4%; for `Cc1ccc(Nc2nnc(SCC(=O)NC3CC3)s2)cc1`: 9.41%.
With `Cc1ccnc(SCCn2c(N3CCN(C)CC3)nc3c2c(=O)n(C)c(=O)n3C)n1`, the “hERG current change (%, negative = inhibition) at 10uM” value is 13.6%.
The same measure for `Cc1cccc(-n2cc(CNCCN3CCOC3=O)c(-c3cccc(F)c3)n2)c1`: -16.4%.
For the molecule `NC(=O)NC(=O)COC(=O)c1cccc(S(=O)(=O)N2CCCCCC2)c1`, the “hERG current change (%, negative = inhibition) at 10uM” value is reported as -21.4%.
The same measure for `C=C(C)CSc1nnc([C@H](CCSC)NC(=O)OC(C)(C)C)o1`: -14.3%.
The result for `COc1ccc(NC2SC(=O)N(C)C2=O)cc1` (stereo not shown) reads 1.36%; that for `Cc1ccc(-c2ocnc2C(=O)N2CCOCC2)cc1`, 21.4%; that for `N#CC1=C(N)Oc2cc(N)ccc2C1c1ccc(F)cc1F` (stereo not shown), -22.9%.
The result for `O=C(NCCc1nc2ccccc2[nH]1)/C(=C/c1ccco1)NC(=O)c1ccc(Br)cc1` reads -69.9%.
`COc1ccc(CNC(=O)C(C)n2nc(C)c3c(C)n(-c4ccc(C)cc4)nc3c2=O)cc1` (stereo not shown): the “hERG current change (%, negative = inhibition) at 10uM” value was -50.1%.
The result for `CCOC(=O)Cc1csc(NC(=O)Cc2ccc([N+](=O)[O-])cc2)n1` reads -64.9%; that for `CCOc1ccc(NC(=O)CN2CCN(CC(=O)Nc3cc(OC)cc(OC)c3)CC2)cc1`, -74.9%; that for `CC1CCCC(C)N1CCNC(=O)CCc1nnc2n(Cc3ccccc3)c(=O)c3ccccc3n12` (stereo not shown), -42.6%.
For the molecule `Cc1ccc(-n2cc(CNCCCN3CCCC3=O)c(-c3ccc(F)cc3)n2)cc1`, the “hERG current change (%, negative = inhibition) at 10uM” value is reported as -72.1%.
Regarding `O=S(=O)(c1ccccc1)N(CC(O)Cn1c2ccccc2c2ccccc21)c1ccccc1` (stereo not shown), the “hERG current change (%, negative = inhibition) at 10uM” value is 14.9%.
The result for `CC(CCc1ccc(O)cc1)NCc1ccc(Cl)cc1Cl` (stereo not shown) reads -63.8%; that for `CC(=O)N1CCN(Cc2nc3cc(NC(=O)c4cccs4)ccc3n2C)CC1`, 13.8%; that for `Cc1ncoc1C(=O)Nc1cccc(Cl)c1`, -7.91%.
The result for `N=c1c(S(=O)(=O)c2ccc(Br)cc2)cc2c(=O)n3ccccc3nc2n1Cc1ccccc1` reads 27%; that for `Cc1ccc(CNC(=O)CCC2CCCN(Cc3cccc4ncccc34)C2)o1` (stereo not shown), -22.4%.
